Results filed as inconclusive are left out. Where a call stands in place of a potency, no number is given. Activity calls are given as the source filed them. The call rests on the fitted dose curve; in most records, active means well fitted cell-killing curve with a large enough effect in the repeat runs; inconclusive means weak or mixed curves, or effect the other way; inactive means flat fitted curve, though single readings scatter.
Experiment: cAMP Responsive Elements (CRE) small molecule antagonists, cell-based qHTS assay: qHTS cell viability counter screen (AID 2060913); further: nearly all actives have a fitted effect of over 40% in size; further: potency means the concentration at half of the fitted maximal effect
Details: CRE-bla HEK293T viability, CellTiter-Glo luminescence, 5 h; series mostly up to 92.4 µM
Outline: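 CRE-bla HEK293T cells (2,000/well, 18 h) given compound plus NKH477 0.25 uM final for 3 h at 37C; viability counter-screen by CellTiter-Glo luminescence in same wells after 30 min.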

| Compound | Potency |
| --- | --- |
| CC1(C)[C@@H]2CC[C@@]1(C)[C@H](O)C2 | inactive |
| CCCCCCCCCCCCOC(=O)c1ccc(O)cc1 | inactive |
| C/C=C(/C(=C/C)c1ccc(O)cc1)c1ccc(O)cc1 | inactive |
| Nc1c(N=Nc2ccc(-c3ccc(N=Nc4cc(S(=O)(=O)O)c5ccccc5c4N)cc3)cc2)cc(S(=O)(=O)O)c2ccccc12 | inactive |
| Oc1ccc(Cc2ccccc2)cc1 | inactive |
| CC(=O)OCC=C(C)C | inactive |
| O=C(O)c1ccc(S(=O)(=O)N(Cl)Cl)cc1 | inactive |
| CCCCCCOc1cc(C)c(O)c(C)c1C | 55.1 µM (active) |
| CN(C)C(=O)NC1(c2ccccc2)CCN(CC[C@@]2(c3ccc(F)c(F)c3)CN(C(=O)c3ccccc3)CCO2)CC1 | inactive |
| CC(CCO)CCCC(C)(C)O (centres undefined) | inactive |
| CC1CC(=O)CC(C)(C)C1 (centres undefined) | inactive |
| O=Cc1cc2ccccc2o1 | inactive |
| Nc1ccc(S(=O)(=O)O)cc1 | inactive |
| CC(=O)OC(C)c1ccccc1 (centres undefined) | inactive |

Experiment: cAMP Responsive Elements (CRE) small molecule agonists, cell-based qHTS assay: qHTS cell viability counter screen (AID 2060914); further: nearly all actives have a fitted effect of over 50% in size
Details: CRE-bla HEK293T viability, CellTiter-Glo luminescence, 5 h; series mostly up to 92.4 µM
Outline: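 Luminescence read-out (CellTiter-Glo, 30 min RT) of ATP-based viability in CRE-bla HEK 293T cells, run in the same wells as the β-lactamase reporter assay after 3 h compound treatment at 37 °C.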

| Compound | Potency |
| --- | --- |
| C1=Cc2ccccc2C1 | inactive |
| CCCCCC(N)=O | inactive |
| COC(=O)CCCCC(CCSS/C(CCO)=C(\C)N(C=O)Cc1cnc(C)nc1N)SC(C)=O (centres undefined) | inactive |
| Nc1cc([N+](=O)[O-])ccc1C(=O)O | inactive |
| CCCOCC(C)O (centres undefined) | inactive |
| CN(C)CCCNCCCN(C)C | inactive |
| C[Si](Cl)(c1ccccc1)c1ccccc1 | inactive |
| c1ccc2occc2c1 | inactive |
| CN(C)CCCN | inactive |
| CC(=O)OCc1ccco1 | inactive |
| C/C=C(\C)C(=O)OCc1ccccc1 | inactive |
| Cc1ccc2ccc(Cl)cc2n1 | inactive |
| Cc1cccc(Nc2ccccc2)c1 | inactive |
| NCCCOCCOCCOCCCN | inactive |
| C=C(C)[C@H]1CC=C(C)C(=O)C1 | inactive |
| O=C(O)c1c(Cl)ccc(Cl)c1Cl | inactive |
| COc1cc(C(=O)NS(=O)(=O)c2ccccc2C)ccc1Cc1cn(C)c2ccc(NC(=O)OC3CCCC3)cc12 | inactive |
| NS(=O)(=O)c1cc2c(cc1Cl)CN(C1CCCCC1)C2=O | inactive |
| CO | inactive |
| C=CCCCCCCCC | inactive |

| Compound | Potency |
| --- | --- |
| O=C1OC(=O)c2c(Cl)c(Cl)c(Cl)c(Cl)c21 | inactive |
| CC(=O)S[C@H](C(=O)N[C@H]1Cc2ccccc2[C@H]2CCC[C@@H](C(=O)O)N2C1=O)C(C)C | inactive |
| CCCCc1ccc(Cl)cc1 | inactive |
| CC(=O)[C@@]1(O)CC[C@H]2[C@@H]3C[C@H](C)C4=CC(=O)CC[C@]4(C)[C@H]3CC[C@@]21C | inactive |
| CCN(CC)c1ccc(C=O)c(O)c1 | inactive |
| CN(C)CCN1C(=O)c2ccccc2N(C)c2ccccc21 | inactive |
| CC1(C)[C@@H]2CC[C@@]1(C)[C@H](O)C2 | inactive |
| CCCCCCCCCCCCOC(=O)c1ccc(O)cc1 | inactive |
| C/C=C(/C(=C/C)c1ccc(O)cc1)c1ccc(O)cc1 | inactive |
| Nc1c(N=Nc2ccc(-c3ccc(N=Nc4cc(S(=O)(=O)O)c5ccccc5c4N)cc3)cc2)cc(S(=O)(=O)O)c2ccccc12 | inactive |
| Oc1ccc(Cc2ccccc2)cc1 | inactive |
| CC(=O)OCC=C(C)C | inactive |
| O=C(O)c1ccc(S(=O)(=O)N(Cl)Cl)cc1 | inactive |
| CCCCCCOc1cc(C)c(O)c(C)c1C | inactive |
| CN(C)C(=O)NC1(c2ccccc2)CCN(CC[C@@]2(c3ccc(F)c(F)c3)CN(C(=O)c3ccccc3)CCO2)CC1 | inactive |
| CC(CCO)CCCC(C)(C)O (centres undefined) | inactive |
| CC1CC(=O)CC(C)(C)C1 (centres undefined) | inactive |
| O=Cc1cc2ccccc2o1 | inactive |
| Nc1ccc(S(=O)(=O)O)cc1 | inactive |
| CC(=O)OC(C)c1ccccc1 (centres undefined) | inactive |
